# According to ChEMBL document CHEMBL3988442, “University of Dundee, Small-Polar-MMV Screening Library” (2021):
# For some of these results: Entries with a potency or affinity are not part of this list.
# Columns and labels:
# Set-up in all cases: scale not given: direction of the effect not stated beside the values
# [1] = molecular target: Protein translocase subunit SecA (Escherichia coli (strain K12)) (UniProt P10408); assay: Assay to Identify E. coli SecA ATPase Inhibitors; type: functional; conditions: 30 µM
# [2] = molecular target: T1, Ubiquitin-activating enzyme e1, putative (Leishmania donovani (strain BPK282A1)) (UniProt E9BSI1); assay: Leishmania donovani Ubiquitin Activating Enzyme (LdE1); type: functional; conditions: 30 µM
# T1 sequence (whole entry): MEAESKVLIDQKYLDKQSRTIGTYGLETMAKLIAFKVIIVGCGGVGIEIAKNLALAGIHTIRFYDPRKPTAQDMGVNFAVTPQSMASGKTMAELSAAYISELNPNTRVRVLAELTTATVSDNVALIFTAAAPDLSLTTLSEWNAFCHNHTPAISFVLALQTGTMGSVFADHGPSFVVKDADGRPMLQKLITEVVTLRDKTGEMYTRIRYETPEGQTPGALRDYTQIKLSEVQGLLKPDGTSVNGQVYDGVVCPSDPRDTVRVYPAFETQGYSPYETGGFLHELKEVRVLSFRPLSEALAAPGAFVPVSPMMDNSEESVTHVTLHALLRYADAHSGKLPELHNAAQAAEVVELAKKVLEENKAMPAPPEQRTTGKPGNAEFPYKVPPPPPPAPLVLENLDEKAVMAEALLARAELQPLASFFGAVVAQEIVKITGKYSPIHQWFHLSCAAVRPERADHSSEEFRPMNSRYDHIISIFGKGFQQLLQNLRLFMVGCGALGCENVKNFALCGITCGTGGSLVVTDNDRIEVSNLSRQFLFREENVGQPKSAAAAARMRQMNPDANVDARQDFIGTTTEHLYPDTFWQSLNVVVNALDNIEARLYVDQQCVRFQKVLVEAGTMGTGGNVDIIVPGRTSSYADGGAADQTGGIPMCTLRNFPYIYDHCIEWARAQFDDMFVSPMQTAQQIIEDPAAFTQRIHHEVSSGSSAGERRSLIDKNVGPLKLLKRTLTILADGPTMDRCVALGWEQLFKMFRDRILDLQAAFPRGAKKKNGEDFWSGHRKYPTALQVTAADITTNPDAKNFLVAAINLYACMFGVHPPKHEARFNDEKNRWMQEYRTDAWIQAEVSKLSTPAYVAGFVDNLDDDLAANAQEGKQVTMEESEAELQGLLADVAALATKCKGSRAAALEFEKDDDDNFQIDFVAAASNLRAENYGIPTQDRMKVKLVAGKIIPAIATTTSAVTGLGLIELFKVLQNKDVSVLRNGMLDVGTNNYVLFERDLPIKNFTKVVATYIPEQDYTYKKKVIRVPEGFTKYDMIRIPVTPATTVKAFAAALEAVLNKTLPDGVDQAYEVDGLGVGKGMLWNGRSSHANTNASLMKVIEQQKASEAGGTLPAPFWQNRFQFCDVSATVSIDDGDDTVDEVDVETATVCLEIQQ
# [3] = molecular target: Sialic acid-binding Ig-like lectin 9 (Homo sapiens) (UniProt Q9Y336); assay: Hs-Siglec9 ALPHAscreen SOP 20170721; conditions: 10 µM
# Trypanosoma cruzi = assay: Trypanosoma cruzi phosphomannomutase and mannose-1-phosphate guanylyltransferase assay; type: functional; conditions: 10 µM
# [4] = molecular target: T2, Arginase-2, mitochondrial (Homo sapiens) (UniProt P78540); assay: in vitro enzyme assay to detect the production of urea directly proportional to the activity of Arginase II; type: functional; conditions: 33.3 µM; further: in the data most compounds retested in dose-response had high values
# T2 sequence (whole entry): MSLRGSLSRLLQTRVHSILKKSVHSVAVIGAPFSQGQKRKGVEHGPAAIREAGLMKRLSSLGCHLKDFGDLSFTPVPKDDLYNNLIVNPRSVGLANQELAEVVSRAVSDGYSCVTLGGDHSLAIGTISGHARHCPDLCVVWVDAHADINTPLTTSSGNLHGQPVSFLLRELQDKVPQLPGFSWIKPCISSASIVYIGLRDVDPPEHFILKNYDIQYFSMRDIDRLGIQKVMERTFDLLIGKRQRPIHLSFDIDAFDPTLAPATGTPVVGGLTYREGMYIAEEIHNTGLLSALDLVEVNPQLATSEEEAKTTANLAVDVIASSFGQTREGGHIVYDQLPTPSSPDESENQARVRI
# [5] = molecular target: T3, Proteasome subunit beta (Trypanosoma cruzi) (UniProt O96673); assay: Trypanosoma cruzi proteasome chymotrypsin-like activity (TcProtChymo) assay.; further: in the data most compounds retested in dose-response had high values; type: functional; conditions: 9.37 µM
# T3 sequence (whole entry): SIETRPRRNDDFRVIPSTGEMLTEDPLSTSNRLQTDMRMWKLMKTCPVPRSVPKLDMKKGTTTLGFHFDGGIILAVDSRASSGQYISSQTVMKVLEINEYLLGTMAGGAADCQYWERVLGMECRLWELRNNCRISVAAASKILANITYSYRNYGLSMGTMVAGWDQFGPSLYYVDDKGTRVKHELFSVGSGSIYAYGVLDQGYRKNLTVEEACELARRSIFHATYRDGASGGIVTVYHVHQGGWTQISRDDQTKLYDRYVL
# Homo sapiens = species: Homo sapiens; assay: To identify inhibition of the IFN signalling (Jak-Stat) pathway via expression of an eGFP reporter gene under the control of an IFN-stimulated response element (ISRE) containing MxA promoter.; type: functional; conditions: 30 µM
# [6] = molecular target: T4, Tyrosyl-tRNA synthetase, putative (Trypanosoma cruzi (strain CL Brener)) (UniProt Q4DSP6); assay: Trypanosoma cruzi tyrosyl tRNA synthetase (TcYRS) _High Tyrosine SOP; type: functional; conditions: 30 µM; further: in the data most compounds retested in dose-response had high values
# T4 sequence (whole entry): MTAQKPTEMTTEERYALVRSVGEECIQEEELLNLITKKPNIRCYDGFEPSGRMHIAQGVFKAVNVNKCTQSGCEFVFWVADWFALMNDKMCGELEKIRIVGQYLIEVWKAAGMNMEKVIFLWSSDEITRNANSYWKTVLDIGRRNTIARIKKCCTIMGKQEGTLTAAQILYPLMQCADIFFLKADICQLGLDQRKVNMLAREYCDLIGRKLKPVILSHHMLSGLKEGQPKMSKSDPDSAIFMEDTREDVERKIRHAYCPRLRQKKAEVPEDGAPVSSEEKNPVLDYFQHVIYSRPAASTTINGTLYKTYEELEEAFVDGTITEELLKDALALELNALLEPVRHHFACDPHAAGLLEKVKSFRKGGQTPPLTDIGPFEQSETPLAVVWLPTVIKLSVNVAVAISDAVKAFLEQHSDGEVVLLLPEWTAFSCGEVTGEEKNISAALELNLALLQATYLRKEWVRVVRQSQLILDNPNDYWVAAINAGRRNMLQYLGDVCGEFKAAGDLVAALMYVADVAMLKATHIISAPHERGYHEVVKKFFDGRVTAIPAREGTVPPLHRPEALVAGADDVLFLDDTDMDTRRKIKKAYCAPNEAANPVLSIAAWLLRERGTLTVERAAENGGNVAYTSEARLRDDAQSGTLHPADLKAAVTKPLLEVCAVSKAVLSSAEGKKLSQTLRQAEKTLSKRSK
# [7] = molecular target: T4, Tyrosyl-tRNA synthetase, putative (Trypanosoma cruzi (strain CL Brener)); assay: Trypanosoma cruzi tyrosyl tRNA synthetase (TcYRS) SOP; type: functional; conditions: 30 µM
# [8] = molecular target: Chromo domain-containing protein 1 (Saccharomyces cerevisiae (strain ATCC 204508 / S288c) (Baker's yeast)) (UniProt P32657); assay: ScCHD-1 Enzyme Inhibition Assay; type: functional; conditions: 30 µM; further: in the data most compounds retested in dose-response had high values
# Chromo domain-containing protein 1 (Saccharomyces cerevisiae (strain ATCC 204508 / S288c) (Baker's yeast)), sequence (P32657 whole entry, the tested form may be a part): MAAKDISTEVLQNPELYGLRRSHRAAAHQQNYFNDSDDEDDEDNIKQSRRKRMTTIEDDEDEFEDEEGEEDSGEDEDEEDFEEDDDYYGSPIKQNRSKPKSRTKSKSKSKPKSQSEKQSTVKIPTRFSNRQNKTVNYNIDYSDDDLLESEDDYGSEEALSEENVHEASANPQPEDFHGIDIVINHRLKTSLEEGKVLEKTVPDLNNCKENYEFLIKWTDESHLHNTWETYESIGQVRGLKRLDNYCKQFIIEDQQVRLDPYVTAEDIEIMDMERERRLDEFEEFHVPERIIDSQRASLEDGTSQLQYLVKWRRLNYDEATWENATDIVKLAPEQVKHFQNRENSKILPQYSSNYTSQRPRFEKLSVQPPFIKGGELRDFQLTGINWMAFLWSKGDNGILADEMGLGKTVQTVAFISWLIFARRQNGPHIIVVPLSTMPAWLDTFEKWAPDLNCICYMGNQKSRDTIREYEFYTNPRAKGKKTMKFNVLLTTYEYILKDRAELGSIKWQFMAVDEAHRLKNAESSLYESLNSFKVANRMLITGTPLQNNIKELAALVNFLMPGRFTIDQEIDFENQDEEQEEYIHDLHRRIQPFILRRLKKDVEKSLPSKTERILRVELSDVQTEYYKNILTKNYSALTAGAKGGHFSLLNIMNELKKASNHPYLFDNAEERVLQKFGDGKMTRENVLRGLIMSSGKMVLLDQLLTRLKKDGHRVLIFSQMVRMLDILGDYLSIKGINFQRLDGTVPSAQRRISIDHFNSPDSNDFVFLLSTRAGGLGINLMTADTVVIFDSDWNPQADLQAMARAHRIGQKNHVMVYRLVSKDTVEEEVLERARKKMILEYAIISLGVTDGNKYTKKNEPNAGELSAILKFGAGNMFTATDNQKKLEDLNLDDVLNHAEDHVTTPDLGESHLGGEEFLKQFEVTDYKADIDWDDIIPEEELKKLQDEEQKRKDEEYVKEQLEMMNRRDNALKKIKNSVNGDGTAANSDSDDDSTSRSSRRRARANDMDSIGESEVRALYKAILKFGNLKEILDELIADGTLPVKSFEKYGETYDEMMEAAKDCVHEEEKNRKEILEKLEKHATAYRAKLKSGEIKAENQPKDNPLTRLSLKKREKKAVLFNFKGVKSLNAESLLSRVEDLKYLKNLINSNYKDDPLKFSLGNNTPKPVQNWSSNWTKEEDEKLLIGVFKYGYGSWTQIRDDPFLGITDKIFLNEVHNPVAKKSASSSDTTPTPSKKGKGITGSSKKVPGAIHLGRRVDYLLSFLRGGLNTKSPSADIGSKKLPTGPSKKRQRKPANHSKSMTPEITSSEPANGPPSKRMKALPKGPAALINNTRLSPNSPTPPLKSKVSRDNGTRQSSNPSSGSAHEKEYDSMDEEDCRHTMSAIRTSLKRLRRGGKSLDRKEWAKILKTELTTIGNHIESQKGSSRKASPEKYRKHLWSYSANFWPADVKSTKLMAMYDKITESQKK
# Sialic acid-binding Ig-like lectin 9 (Homo sapiens), sequence (Q9Y336 whole entry): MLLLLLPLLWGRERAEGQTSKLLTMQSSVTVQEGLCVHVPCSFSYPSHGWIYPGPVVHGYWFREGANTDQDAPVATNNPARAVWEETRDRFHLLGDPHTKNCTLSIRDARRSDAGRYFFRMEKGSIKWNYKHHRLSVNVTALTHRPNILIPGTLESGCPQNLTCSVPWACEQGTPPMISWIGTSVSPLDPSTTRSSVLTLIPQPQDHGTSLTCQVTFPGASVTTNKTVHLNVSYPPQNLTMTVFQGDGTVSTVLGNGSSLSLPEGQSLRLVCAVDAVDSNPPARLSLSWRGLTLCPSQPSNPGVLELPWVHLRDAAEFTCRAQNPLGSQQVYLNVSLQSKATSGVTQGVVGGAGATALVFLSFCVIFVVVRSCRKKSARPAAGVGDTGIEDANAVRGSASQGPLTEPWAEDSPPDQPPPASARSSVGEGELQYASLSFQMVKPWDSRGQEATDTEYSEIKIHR
# Protein translocase subunit SecA (Escherichia coli (strain K12)), sequence (P10408 whole entry): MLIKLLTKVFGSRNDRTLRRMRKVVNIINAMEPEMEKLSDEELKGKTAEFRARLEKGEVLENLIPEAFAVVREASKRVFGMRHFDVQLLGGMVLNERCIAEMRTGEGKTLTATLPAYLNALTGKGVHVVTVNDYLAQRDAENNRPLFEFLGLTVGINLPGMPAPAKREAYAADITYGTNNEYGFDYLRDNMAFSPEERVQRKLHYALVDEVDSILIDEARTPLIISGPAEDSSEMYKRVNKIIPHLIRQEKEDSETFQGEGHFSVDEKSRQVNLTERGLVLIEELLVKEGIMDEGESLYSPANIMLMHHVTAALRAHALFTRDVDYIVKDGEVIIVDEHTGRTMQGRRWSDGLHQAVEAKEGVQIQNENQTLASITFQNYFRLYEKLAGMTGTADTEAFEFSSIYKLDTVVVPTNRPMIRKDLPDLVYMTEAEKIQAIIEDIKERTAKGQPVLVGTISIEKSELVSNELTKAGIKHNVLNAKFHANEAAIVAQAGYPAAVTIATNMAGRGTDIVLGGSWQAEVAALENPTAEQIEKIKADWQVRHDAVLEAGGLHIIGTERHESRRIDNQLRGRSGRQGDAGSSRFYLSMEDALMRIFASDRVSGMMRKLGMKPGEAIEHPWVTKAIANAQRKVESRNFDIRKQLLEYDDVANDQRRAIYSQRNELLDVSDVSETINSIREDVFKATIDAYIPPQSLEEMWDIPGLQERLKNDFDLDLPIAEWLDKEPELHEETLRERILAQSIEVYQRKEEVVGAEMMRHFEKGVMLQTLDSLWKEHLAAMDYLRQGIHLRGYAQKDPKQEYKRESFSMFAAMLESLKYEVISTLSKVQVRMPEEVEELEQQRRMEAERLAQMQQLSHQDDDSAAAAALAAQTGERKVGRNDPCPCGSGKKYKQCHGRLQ
Structure (SMILES),Percent Effect [1] [%],Percent Effect [2] [%],Percent Effect [3] [%],Percent Effect (Trypanosoma cruzi) [%],Percent Effect [4] [%],Percent Effect [5] [%],Percent Effect (Homo sapiens) [%],Percent Effect [6] [%],Percent Effect [7] [%],Percent Effect [8] [%]
Cc1cncc(C2CCCN(Cc3cccn3C)C2)n1 (stereo not given),-2.21,12,2.11,-0.592,-6.64,10.5,6.97,9.52,12.5,-15.4
COc1cccc(CNc2cnn(C)c(=O)c2Cl)c1,-6.48,0,3.58,-1.21,6.65,3.48,55.5,2.63,5.13,-5.75
CC(C)c1cc(NC(=O)CN2CCNC(=O)C2)on1,-0.0493,26,-4.98,-0.933,-1.43,11.2,1.34,7.84,21.2,-9.71
CO[C@@H]1CCN(C(=O)c2ccccn2)[C@H]1Cc1ccccc1,-0.453,19.5,2.27,1.5,-0.457,6.95,8.74,8.7,10,-6.55
Cc1cc(NC(=O)CCN(CC2CCOC2)C2CC2)no1 (stereo not given),-3.2,21.3,-0.377,1.21,-2.22,10.3,8.07,3.68,15.4,-13.2
Cn1cc(CN2CCCC23CCN(C(=O)c2cccn2C)CC3)cn1,-1.03,-6.49,-3.73,-0.876,-2.43,-0.441,-15.7,-0.526,0,-0.154
NC(=O)NC(=O)CCN1CCCN(c2nccs2)CC1,-0.41,10.7,-0.94,-4.02,3.1,9.41,13.6,7.89,10.3,-7.5
c1ccc(OC2CCCC2)c(CNC2CCc3ncnn3C2)c1 (stereo not given),-3.8,10.3,-13.9,5.35,2.87,20.7,3.46,6.22,18.1,-3.21
Cc1cc(C)n(CC2CCCCN2C(=O)c2ccc3c(c2)OCO3)n1 (stereo not given),-0.864,5.33,-0.84,-6.22,1.33,7.38,8.9,2.63,10.3,-0.951
CCS(=O)(=O)N(C)CC(=O)Nc1ccc(Br)cn1,-6.17,26.7,0.132,-0.402,-0.444,18.2,13.7,1.58,12.8,-8.92
Cc1noc(C2CCN(C(=O)CCNS(C)(=O)=O)CC2)n1,-2.97,10.3,4.81,3.47,3.69,5.89,3.03,4.31,18.1,-0.743
CN(C)CC1CN(Cc2coc(-c3ccccc3Cl)n2)CCO1 (stereo not given),-1.66,13.3,-4.39,-2.41,2.66,10.6,3.83,0.526,5.13,-10.4
CN1CC(c2ccccc2)CC2(CCN(CC(=O)N(C)C)CC2)C1 (stereo not given),-6.25,5.41,9.32,8.44,-3.85,9.42,-25,1.6,17.1,-2.37
